Laboratory results taken from PubChem BioAssay (NCI).
Several values for one entry are separate records, joined by “and”; a condition that tells them apart may be missing. Equal entries are not always repeated. About 83,000 compounds went through this panel and 20% of them were active in at least one assay; those are over-represented in the sample as a whole.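 How to read the values: 0–100, growth inhibition (40 = 60% inhibited); 0, no net growth; -100 to 0, cell death (-40 = 40% of starting cells died; -100 = all dead).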 A number with no mark means an inactive call. Activity calls are given as the source filed them. The calls were made as follows: active = growth percent below 10; inactive = the rest.

Each compound was assayed on SF-268 CNS (assay: NCI-60 one-dose screen, 48 h (100 = growth as untreated, 0 = no growth, -100 = all killed)). Conditions: 10 µM unless noted.

Row | Compound | growth
1 | Cc1ccc2c(n1)C(=O)C(Cl)=C(Nc1ccc(C#N)cc1)C2=O | 97%
2 | CC(C)(O)c1cncc(-c2ccc3ncc(C#N)c(N4CCc5cc(F)c(Cl)cc54)c3c2)c1 | 21.5%
3 | O=c1c2ccccc2cc2n1CCN=C2c1ccccc1 | 97.2%
4 | O=C(CN1CCN(c2cc(=O)[nH]c3ccc(F)cc23)CC1)N(c1ccccc1)c1ccccc1 | 99.8%
5 | CCc1cc(OC(=O)N2CCC(N3CCCCC3)CC2)ccc1Nc1cc(-c2ccc(-n3cccn3)cc2)[nH]n1 | 75.9%
6 | CCCC/C(=C\c1ccc(O)c(O)c1)C(=O)NC(Cc1ccccc1)C(=O)C(=O)NCCc1ccc(OC)cc1 (stereo not drawn) | 92%
7 | CN(C)c1ccc(-c2cc(-c3c[nH]c4ccccc34)nc(N)c2C#N)cc1 | 52.3%
8 | COc1cc(C(=O)c2cc(C(C)=O)c3ccc(C)cn23)cc(OC)c1OC | 61.3%
9 | CCOC(=O)c1ccccc1NC1=C(Cl)C(=O)c2nc(C)ccc2C1=O | 99.2%
10 | CN(C)S(=O)(=O)c1ccc(-c2nc(C(Cl)Cl)nc3cc(-c4ccccc4)nn23)cc1 | 88.2%
11 | CN1CCN(c2ccc(Nc3nc(NCCCNS(=O)(=O)c4ccc(Cl)cc4)c4sccc4n3)cc2)CC1 | 5.08% (active)
12 | O=C1[C@@H]2Cc3c([nH]c4ccccc34)[C@H](c3ccc(Cl)cc3)N2C(=O)CN1C1CCN(Cc2ccccc2)CC1 | 50.5%
13 | CN1CCN(CCNc2nc(-c3cccc(NS(=O)(=O)c4cccc5c(N(C)C)cccc45)c3)cs2)CC1 | 82.7%
14 | C#C[C@]1(O)CC[C@H]2[C@@H]3CC=C4c5sc(Nc6ncccc6C)nc5CC[C@]4(C)[C@H]3CC[C@@]21C | 7.66% (active)
15 | CC(=O)N(O)CCCCCNC(=O)CCC(=O)N(O)CCCCCNC(=O)CCC(=O)N(O)CCCCCN(CCCCCCCCCC[P+](c1ccccc1)(c1ccccc1)c1ccccc1)CCCCCCCCCC[P+](c1ccccc1)(c1ccccc1)c1ccccc1 | 16.2%
16 | O=C1Nc2ccccc2/C1=N\c1nnc(-c2ccccc2)o1 | 98.1%
17 | CCCCCCCCCC(=O)NC(C)(C)C(=O)N1CCC[C@H]1C(=O)N[C@@H](CC(C)C)C(=O)N[C@@](C)(CC)C(=O)N[C@@H](CCC(N)=O)C(=O)N[C@H](CCC(N)=O)C(=O)NC(C)(C)C(=O)NC(C)(C)C(=O)N[C@@H](CCC(N)=O)C(=O)N[C@H](CC(C)C)C(=O)N[C@H](CO)CC(C)C | -68.6% (active) and -46.2% (active)

Row | Compound | growth
18 | Fc1cccc(Cl)c1/C=N/Nc1nc(N/N=C/c2c(F)cccc2Cl)nc(N2CCCCC2)n1 | 36.7%
19 | Cc1ccc(/C(N)=N/C(N)=N/c2nc3ccccc3s2)cc1 | 103%
20 | CCc1cc2c(cc1Cl)nc1c(=O)[nH]c(=O)nc-1n2CCOCC(C)(C)C | 88.1%
21 | Cc1csc(/N=C(N)/N=C(\N)c2cccc(Br)c2)n1 | 91.7%
22 | Brc1cccc(-c2cc(-c3cnc4c(c3)OCCO4)n[nH]2)c1 | 76.5%
23 | CN(C)CC(=O)Nc1nc(-c2cccc(NS(=O)(=O)c3cccc4c(N(C)C)cccc34)c2)cs1 | 96.4%
24 | O=C(/C=C/c1cc(Cl)ccc1Cl)Nc1ncc(Cc2ccc(Cl)cc2)s1 | 34.7%
25 | Nc1ncc(-c2ccc3ncnc(NCc4ccccc4)c3c2)cn1 | 44.8%
26 | Cc1ccc(-c2cc3nc(C(Cl)Cl)nc(-c4ccc(S(=O)(=O)N(C)C)cc4)n3n2)cc1 | 98.7%
27 | CCN(CC)CCOc1ccc(C(=C(c2ccccc2)C2CCCC2)c2ccc(OCCN(CC)CC)cc2)cc1 | 25.5%
28 | COC(=O)c1cccc(NC2=C(Cl)C(=O)c3nc(C)ccc3C2=O)c1 | 99.5%
29 | COc1cc(/C=N\NC(=O)c2ccc3nc(-c4ccc(Br)cc4)[nH]c3c2)cc(OC)c1OC | 51.7%
30 | NC1=NC2(CCCC2)N(c2ccc(S(=O)(=O)Nc3nccs3)cc2)C(N)=N1 | 105%
31 | N#C/C(=N\Nc1ccc(F)cc1)C(=O)Nc1cc(-c2ccccc2)nn1-c1ccccc1 | 14.5%
32 | Cc1ccc(S(=O)(=O)c2nc(-c3ccc(F)cc3)oc2S(C)(=O)=O)cc1 | 95.1%
33 | CC(O)c1cccc(/C(N)=N/C(N)=N/c2nc3ccccc3s2)c1 (stereo not drawn) | 94.3%
